Assay results reported in PubChem BioAssay AID463212 (Sanford-Burnham Center for Chemical Genomics, 2010).
Values joined by “and” are separate entries in the source; they are usually repeats but may differ in a detail not shown here. Identical values can stand only once. The whole screen tested about 330,000 compounds, of which about 4,400 (1.3%) were called active.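 The calls were made as follows: active = growth inhibition of the mutant yeast at or above 50%; inactive = the rest.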 For the sample, actives were picked, then their nearest neighbours and some compounds at random.

Assay: growth inhibition of tim23-1 ts yeast – luminescence, uHTS, primary screen (AID 463212);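 also: temperature-sensitive mutant grown at 25 °C; plate controls were DMSO-treated mutant yeast for no effect and medium wells lacking yeast for full effect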
Details: S. cerevisiae tim23-1 growth, BacTiter-Glo luminescence, 24 h; at 20 µM; active compounds read high
In the case of COC(C[C@@H]1O[C@@H]1C(=O)[C@H](C)OCc1ccccc1)OC, the inhibition is reported as -16.7% (inactive). In the case of COC(=O)c1cc(OCC(=O)NC2CCCc3ccccc32)cc(C(=O)OC)c1 (configuration not stated), the inhibition is reported as 16.8% (inactive). In the case of Fc1ccccc1/C=C1\CCCC2=C1Nc1ncnn1C2c1ccccc1F (configuration not stated), the inhibition is reported as 34% (inactive). In the case of CC(C)(C)c1ccc(C(=O)NNC(=O)Cc2ccccc2)cc1, the inhibition is reported as 8.91% (inactive). For CC1CCC2CCCCC2N1C(=O)c1cc([N+](=O)[O-])cc([N+](=O)[O-])c1 (configuration not stated), the inhibition was 51.9% (active). For CC(C)(C)c1ccc(OC2=CS(=O)(=O)c3ccccc32)cc1, the inhibition was 20.4% (inactive). In the case of CN(CC(=O)Nc1ccc(F)cc1)C(=O)c1ccc(-c2ccc(Cl)cc2)o1, the inhibition is reported as 36.9% (inactive). For O=C(N[C@H]1C/C=C\C(c2ccc(F)cc2)N(Cc2ccccc2)C(=O)C1)OCC1c2ccccc2-c2ccccc21 (some centres not stated), the inhibition was 38.6% (inactive). With COc1cccc(N(CC(=O)NC2CCCCCC2)S(=O)(=O)c2ccccc2)c1 the inhibition was 11.3% (inactive). In the case of CCN(CC)CC(=O)Nc1sc2c(c1C(=O)c1ccccc1C)CCC2, the inhibition is reported as 32.5% (inactive). With CC/C(O)=C1\C(=O)CC(C)(C)CC1=NCCc1nc2ccccc2[nH]1 the inhibition was -7.57% (inactive). For Oc1ccc(-c2nnc(Nc3ccccc3)c3ccccc23)cc1, the inhibition was -5.13% (inactive). In the case of CCSc1ncnc2c(C#N)c3n(c12)CCCCC3, the inhibition is reported as 32.7% (inactive). With CCOc1ccc(C(C)C)cc1S(=O)(=O)n1nc(C)cc1C the inhibition was 36.9% (inactive). In the case of CC(=O)C1=C(C)NC(C)=C(C(C)=O)C1c1cn(-c2ccccc2)nc1-c1cccs1, the inhibition is reported as 29.1% (inactive). For Cc1cc(C)nc(SCc2ccccc2C#N)n1, the inhibition was 8% (inactive). For COc1cc([N+](=O)[O-])ccc1NC(=O)COC(=O)CCOc1ccc(C)cc1, the inhibition was 73.7% (active). In the case of O=C(O)C#Cc1cccc2ccccc12, the inhibition is reported as 7.2% (inactive). For CCCc1cc(=O)[nH]c(SCC(=O)OCc2ccccc2)n1, the inhibition was 6.03% (inactive). With COc1cc(CC(=O)N/N=C/c2ccccc2)c([N+](=O)[O-])cc1OC the inhibition was 4.64% (inactive). For Cc1nc2ccccc2nc(=O)c1NNc1ccc([N+](=O)[O-])cc1, the inhibition was -14.3% (inactive). With Cc1cccc(NC(=S)Nc2ccc3cn[nH]c3c2)c1 the inhibition was -3.63% (inactive). For O=C(NCc1ccc2c(c1)OCO2)C1CCCN(S(=O)(=O)c2cccs2)C1 (configuration not stated), the inhibition was 7.36% (inactive). For O=C(/C=C/c1ccccc1)N/C(=C/c1ccccc1)C(=O)Nc1ccccc1O, the inhibition was 19.1% (inactive). In the case of Cc1cc(C(=O)CCl)c(C)n1CC1COc2ccccc2O1 (configuration not stated), the inhibition is reported as 34.4% (inactive). For Cc1cc(Nc2ccc(Br)cc2)nc2ccccc12, the inhibition was 55.5% (active). For CCCSC(=S)NC1CCS(=O)(=O)C1 (configuration not stated), the inhibition was 8.59% (inactive). For Cc1csc(NC(=O)c2ccc(C)s2)n1, the inhibition was 17% (inactive). In the case of CC(C)(C)c1ccc(C(=O)N2CCC(C(=O)N3CCCCC3)CC2)cc1, the inhibition is reported as 13.5% (inactive). With O=C1CC(Sc2ncn[nH]2)C(=O)N1c1ccccc1 (configuration not stated) the inhibition was 51% (active). For Cc1cc(C)c(S(=O)(=O)c2ccccc2)c(OC(=O)c2c(F)cccc2Cl)n1, the inhibition was 64.7% (active). For C=CCn1c(P(C)(=O)O)nc2ccccc21, the inhibition was 5.79% (inactive) and -9.61% (inactive). In the case of O=C(N/N=C/c1cccc(Br)c1)c1ccc(N2CCCC2=O)cc1, the inhibition is reported as 12.3% (inactive). For Cc1ccccc1NCC(=O)N/N=C\c1ccc([N+](=O)[O-])s1, the inhibition was 62.7% (active). For CC(=O)C1=C(O)C(=O)N(c2cccnc2)C1c1ccc([N+](=O)[O-])cc1 (configuration not stated), the inhibition was 4.69% (inactive). With O=C(O)c1cccc(NC(=S)N/N=C/c2c[nH]c3ccccc23)c1 the inhibition was 7.37% (inactive). For COC(=O)c1ccc2c(C(C)(C)O)c(C(C)(C)O)[nH]c2c1, the inhibition was 5.76% (inactive). With CC1=NOC(=O)/C1=C\c1ccccc1 the inhibition was 16.8% (inactive). With O=C(CNC(=O)OCc1ccccc1)Oc1cc2oc(=O)cc(-c3ccccc3)c2cc1Cl the inhibition was 54.3% (active). For O=C(O)c1ccc(S(=O)(=O)N2CCC(Cc3ccccc3)CC2)cc1, the inhibition was -3.54% (inactive). For CN=C(c1ccccc1)c1c(C)cccc1C, the inhibition was 3.2% (inactive). For CC(C)(C)c1ccc(C(=O)N2CCN(CCNC(=O)C(=O)Nc3ccc(F)cc3)CC2)cc1, the inhibition was 16.2% (inactive). With CSCC[C@H](NC(=O)N1CCn2c1nc1ccccc12)C(=O)NCc1ccc2c(c1)OCO2 the inhibition was -0.587% (inactive). With CCC(C)n1c(-c2cc(OC)c(OC)c(OC)c2)nc2nc3ccccc3nc21 (configuration not stated) the inhibition was 19.1% (inactive). For CC(=O)Nc1cccc(C(=O)OCC(=O)c2ccc3c(c2)OCO3)c1, the inhibition was 2.44% (inactive). With O=C(Cc1ccccc1)NCC1OCCc2ccccc21 (configuration not stated) the inhibition was 4.02% (inactive). In the case of O=C1COc2ccc(S(=O)(=O)NCCc3ccc(Cl)cc3)cc2N1, the inhibition is reported as 8.79% (inactive). With O=C(CN1CCN(c2ccc(F)cc2)CC1)Nc1ccccc1 the inhibition was 7.47% (inactive). In the case of O=c1c2ccccc2[nH]c(=S)n1CCN1CCC(=C(c2ccc(F)cc2)c2ccc(F)cc2)CC1, the inhibition is reported as 75.8% (active). With O=C(CSc1cccc2cccnc12)N/N=C/c1cccnc1 the inhibition was 52.9% (active). For CSc1ccccc1OCc1cc(C(=O)N2C[C@H]3CC[C@H]2C3)no1, the inhibition was 18.7% (inactive). With N#C[C@]1(S(=O)(=O)c2ccccc2)C[C@@H]2ON=C(c3cccc(Br)c3)[C@@H]2C1 the inhibition was 24.4% (inactive). For O=C(/C=C/c1ccc(N2CCOCC2)cc1)c1ccccc1, the inhibition was 35.2% (inactive). For Cn1nc(C(F)(F)F)c2cc(NC(=O)OCC(C)(C)C)sc21, the inhibition was 50.2% (active). In the case of Fc1ccccc1-c1cc2cc3c(cc2cn1)OCO3, the inhibition is reported as 54.8% (active). In the case of NC(=O)COc1ccc(/C=N/NC(=O)C2CCCN2S(=O)(=O)c2ccc(Cl)cc2)cc1 (configuration not stated), the inhibition is reported as 4.5% (inactive). In the case of Nc1nc2n(n1)C(c1ccco1)CC(c1ccc(Cl)c(Cl)c1)N2 (configuration not stated), the inhibition is reported as 20.6% (inactive). In the case of COc1cccc(-c2nnc(NC(=O)c3ccc(S(=O)(=O)N(CC(C)C)CC(C)C)cc3)o2)c1, the inhibition is reported as 11.6% (inactive). In the case of COc1ccc(CCNC(=O)CN(c2ccccc2)S(C)(=O)=O)cc1, the inhibition is reported as 10.1% (inactive). With CC(=O)N1N=C(c2ccccc2)OC1c1cccnc1 (configuration not stated) the inhibition was 0.277% (inactive). For CCn1ncc(Br)c1C(=O)Nc1cc(C)ccc1F, the inhibition was 38.3% (inactive). For CC(=O)Nc1ccc(S(=O)(=O)NC2(C(F)(F)F)C(=O)NC(C)=C2C#N)cc1 (configuration not stated), the inhibition was 10.8% (inactive). In the case of Cc1ccc(-c2cc(C(=O)N3CCc4ccccc4C3)no2)cc1, the inhibition is reported as 15.5% (inactive). With Cc1cccc(NC(=O)c2ccc([N+](=O)[O-])o2)c1 the inhibition was 7.53% (inactive). With Cc1c(Br)ccc(NC(=O)COc2ccccc2C(N)=O)c1C the inhibition was 3.99% (inactive). For COc1ccc(Oc2coc3cc(OC(=O)c4cncc(Br)c4)ccc3c2=O)cc1, the inhibition was -12.3% (inactive). For C/C(=N\NC(=S)NCc1ccccc1)c1ccc(Cl)cc1, the inhibition was 56% (active). With Cc1cccc(-c2nc3ccc(C(=O)NCCN4CCN(C)CC4)cc3nc2-c2cccc(C)c2)c1 the inhibition was 25.1% (inactive). In the case of O=c1oc(-c2ccccc2NS(=O)(=O)c2ccc(Cl)cc2)nc2ccccc12, the inhibition is reported as 59.8% (active). With Cc1ccc(N=Cc2c(O)n(-c3nccs3)c(=O)c3ccccc23)c(C)c1 the inhibition was -3.15% (inactive). In the case of Cc1c(NC(=O)CCC2CCCCC2)cc(C(=O)N2CCOCC2)cc1[N+](=O)[O-], the inhibition is reported as 7.43% (inactive). In the case of O=C1OCCN1C(=O)[C@H]1[C@H](c2ccc(F)cc2)C(c2ccccc2)=NN1c1ccc(Br)cc1, the inhibition is reported as 41.6% (inactive). With S=C(NCCCc1ccccc1)Nc1ccc(Br)cc1 the inhibition was 62.8% (active). In the case of CCCCCCc1ccc(O)cc1O, the inhibition is reported as 62.8% (active). In the case of O=C1NC(Nc2nc3ccccc3s2)(C(F)(F)F)C(=O)N1C1CCCCC1 (configuration not stated), the inhibition is reported as 58.9% (active). In the case of O=C(c1ccncc1)N1CCN(S(=O)(=O)c2cccc([N+](=O)[O-])c2)CC1, the inhibition is reported as 3.41% (inactive). In the case of O=C(NCC(O)c1ccc([N+](=O)[O-])cc1)C1CCCCC1 (configuration not stated), the inhibition is reported as -0.943% (inactive). In the case of COc1cc(NC(=O)c2ccc3c(c2)OCO3)ccc1NC(=O)c1cccs1, the inhibition is reported as -5.22% (inactive). For COc1ccc(/C(N)=N/OC(=O)Oc2ccccc2)cc1, the inhibition was 14.8% (inactive). For CC1CCN(C(=S)c2cccc([N+](=O)[O-])c2)CC1, the inhibition was 21.4% (inactive). In the case of COc1ccc(-c2cc(C3CCN(c4ncccc4[N+](=O)[O-])CC3)[nH]n2)cc1, the inhibition is reported as 57.6% (active). In the case of CCOc1ccc(C(=O)CCC(=O)Nc2ccncc2)cc1, the inhibition is reported as 11.8% (inactive). In the case of CSc1nccc(NC(=O)c2ccc(C(C)(C)C)cc2)n1, the inhibition is reported as 42.9% (inactive). With O=C(OCC(=O)N1CCCCCC1)c1cnc(Cl)c(Cl)c1 the inhibition was 2.9% (inactive). With Cc1ccc(NNC(=O)c2c(F)cccc2Cl)cc1Cl the inhibition was 44.2% (inactive). With CC(C)(C)c1ccc(Oc2ccc(N)cc2)cc1 the inhibition was 60.7% (active). In the case of O=C(c1ccccc1)c1cccn1CC(=O)N1CCN(c2ccc(F)cc2)CC1, the inhibition is reported as 17.4% (inactive). For COc1ccc(C(=O)ON=C2c3ccccc3-c3ccccc32)cc1OC, the inhibition was 0.197% (inactive). With N#Cc1cccc(CSc2ncnc(N)n2)c1 the inhibition was 10.7% (inactive). For Cc1ccc(Nc2nc(-c3ccc(O)cc3O)cs2)nc1, the inhibition was 65.9% (active). With O=C(CSc1nnnn1C1CCCC1)N1CCCCC1 the inhibition was 4.13% (inactive). For CCOc1ccc(S(=O)(=O)NCCCn2ccnc2)cc1NC(C)=O, the inhibition was -2.51% (inactive).
